Consider 28 compounds from PubChem BioAssay (NCATS).

Experiment [1] has as its system CRL-7250. Put plainly: Cytotoxic Profiling of Annotated Libraries Using Quantitative High-Throughput Screening (AID 1296008). Also: potency is read from the fitted curve at half-maximal effect. As to max response: % is scaled to controls: 0 for no effect and ±100 for the full control effect. Conditions: Five cell lines viability, CellTiter-Glo ATP luminescence, 48-72 h; max response: stronger effect = lower value. In short, it runs like this:
(§1)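 Cells exposed to compounds for 48 or 72 hr at 37 degrees Celsius. Viability read as ATP-coupled luminescence with CellTiter-Glo after 10 min at room temperature.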
For orientation: ATP-based viability assays read luminescence as a measure of living cells.

The test system of experiment [2] is HaCat. The experiment is described as above. Conditions: Five cell lines viability, CellTiter-Glo ATP luminescence, 48-72 h; max response: stronger effect = lower value. In a few lines:
as §1

For experiment [3], the system named is NIH3T3. The experiment is described as above. The note with it: Five cell lines viability, CellTiter-Glo ATP luminescence, 48-72 h; max response: stronger effect = lower value. In a few lines:
as §1

In experiment [4] the test system is HACAT. Kind of experiment: qHTS assay to identify novel small-molecules to repurpose for Merkel cell carcinoma treatment (AID 1296009). Conditions: MCC and control cell lines, CellTiter-Glo viability, 72 h; at 44.8 µM (top of the series) unless noted. In a few lines: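 Cells were incubated with compound for 72 hr at 37 degree celsius before CellTiter-Glo addition. Luminescence was normalized with no-cell wells as full cytotoxicity and DMSO as baseline.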
In general terms: Quantitative high-throughput screening tests each substance at several concentrations.

Records with an inconclusive call do not appear. Unmarked numbers belong to inactive results. Calls of active or inactive are those of the source. Calls follow the shape of the dose curve; as a rule, active = well fitted inhibition curve with a large enough effect; inconclusive = small, poorly fitted or top-dose-only effect; inactive = flat fitted curve, though single readings scatter.
Also: nearly all actives have a fitted effect of over 60% in size.

With `NC(N)=NC(=O)c1cnn(-c2cccc3ncccc23)c1C1CC1`, the max response in experiment [1] was -23.8%; in experiment [2], -2.12%; in experiment [3], -11.3%.

Take `CCCCCCCOc1cc2c(cc1/C(C)=C/c1ccc(C(=O)O)cc1)C(C)(C)CCS2(=O)=O`: the result in experiment [1], in experiment [2], in experiment [3] and in experiment [4] was inactive.

Take `Clc1ccc(Cn2c(Cc3ccccc3)nc3ccccc32)cc1`: the max response in experiment [1] is -7.75%; in experiment [3], -0.247%. In addition, the compound was classed as inactive in experiment [2] and in experiment [4].

Take `CC(=O)O[C@@H]1C[C@]2(C)[C@@]3(CCC4[C@@]5(C)CC[C@H](O[C@@H]6O[C@H](C(=O)O)[C@@H](O)[C@H](OC7OC(CO)C(O)C(O)[C@H]7O[C@@H]7O[C@@H](C)[C@H](O)[C@@H](O)[C@H]7O[C@@H]7OC[C@](O)(CO)[C@H]7O)[C@H]6OC6OC(CO)C(O)C(O)C6O)C(C)(C)C5CC[C@]42C)OC[C@@]12CCC(C)(C)CC23` (stereo not given in full): the max response in experiment [1] is -2.03%; in experiment [2], 0.508%; in experiment [3], 0.621%.

For `CC1OC(OC2C(O)COC(O[C@@H]3[C@@H](O)[C@@H](O)[C@H](OC4C(OC(=O)[C@]56CCC(C)(C)CC5C5=CCC7[C@@]8(C)C[C@H](O)[C@H](OC9OC(CO)C(O)C(O)C9O)[C@@](C)(CO)C8[C@H](O)C[C@@]7(C)[C@]5(C)CC6)OCC(O)C4O)O[C@H]3C)C2O)C(O)C(O)C1O` (stereo not given in full), the figures for the max response in experiment [1], in experiment [2] and in experiment [3] were -12.5%, 0.653% and 2.11%, respectively.

As for `Cc1onc(-c2ccccc2)c1C(=O)N1CCN(c2ccc([N+](=O)[O-])cc2Cl)CC1`, the max response in experiment [1] was -3.78%; in experiment [3] it was 4.81%. The compound was classed as inactive in experiment [2] and in experiment [4].

With `COc1cc(C(C)C)c(Oc2cnc(N)nc2N)cc1I`, the max response in experiment [1] was -1.85%; in experiment [2], -19.2%; in experiment [3] it was -1.33%.

Turning to `CNc1nc(NCc2ccc(NS(C)(=O)=O)cc2Cl)cc(-c2ccccn2)n1`, the Potency in experiment [1] was 20.6 µM (active). In addition, the call in experiment [2] and in experiment [4] was inactive. In addition, the max response in experiment [3] is -15.9%.

Regarding `Cc1nc(Nc2ccc(F)cc2)nc(N2CCc3ccccc3C2C)c1C` (stereo not given), the max response was -9.52% in experiment [1] and -20.5% in experiment [3]. Further, the compound was called inactive in experiment [2] and in experiment [4].

With `C[C@@]12C(=O)N(c3ccc(C(=O)Nc4cccc5cccnc45)cc3)C(=O)[C@@H]1[C@@H]1C=C[C@H]2C1`, the max response in experiment [1] is -9.69%; in experiment [2], -0.616%. Besides, in experiment [3], the result was inactive.

Regarding `Cc1nnc(-c2ccc(-c3ccc(C(=O)Nc4ccc(O)c(N5CCN(C)CC5)c4)cc3)c(C)c2)o1`, the max response in experiment [1] was 3.58%. Moreover, the call in experiment [2], in experiment [3] and in experiment [4] was inactive.

`C[C@@H](Nc1ncnc2[nH]c(-c3ccc(O)cc3)cc12)c1ccccc1`: in experiment [1], the max response is -9.15%. Moreover, the values for the Potency in experiment [2] and in experiment [3] were 0.82 µM (active) and 14.6 µM (active), respectively.

For the compound `Cc1cc(C(C)Nc2ccccc2C(=O)O)c2nc(N3CCOCC3)cc(=O)n2c1` (stereo not given), the max response in experiment [1] is -22.4%. The Potency is 7.31 µM (active) in experiment [2] and 23.1 µM (active) in experiment [3].

With `O=C(Nc1ccc(Cl)cc1)Nc1cccc(-c2cccc(N3CCCC3)n2)c1`, the max response in experiment [1] was -4.95%; in experiment [3] it was 1.43%. The compound was called inactive in experiment [2] and in experiment [4].

For `CCOC(=O)c1ccc(OCCC2CCN(c3ccc(C)nn3)CC2)cc1`, the max response in experiment [1] was -21.9%; in experiment [3], -0.794%. Further, the compound was called inactive in experiment [2] and in experiment [4].

Take `C/C=C/CCC1Cc2cc(O)c(CCCC)c(O)c2C(=O)O1` (stereo not given): the compound was classed as inactive in experiment [1], in experiment [2] and in experiment [4]. Also, in experiment [3], the max response was 2.45%.

Take `CCCn1ncc(CN2CCCC(C(=O)c3cccc(OC(C)C)c3)C2)c1C` (stereo not given): the max response in experiment [1] was -26.8%; in experiment [2], 4.33%; in experiment [3], -15.4%.

On to `COc1ccccc1OCCNCC(O)CCOc1cccc2[nH]c3ccccc3c12` (stereo not given), for which the result in experiment [1], in experiment [2] and in experiment [4] was inactive. In addition, the max response in experiment [3] is -5.46%.

With `O=C1c2ccc(Nc3ccc(F)cc3F)cc2CCc2ccc(OCC(O)CO)cc21` (stereo not given), the max response is -2.8% in experiment [1], 0.902% in experiment [2] and -2.95% in experiment [3].

`CC(C)(O)c1ccn2c(-c3ccc(F)c(-c4ccc(F)cc4C#N)c3)cnc2c1F`: the results for the max response in experiment [1] and in experiment [3] were -19.9% and -2.51%, respectively. Moreover, the outcome in experiment [2] and in experiment [4] was inactive.

As to `COc1c(F)cccc1C(=O)N1C[C@@H](C)CC[C@H]1CNc1ccc(Br)cn1`, the max response was -14.6% in experiment [1], 1.51% in experiment [2] and -27.7% in experiment [3].

Turning to `O=C(NCCCCN1CCN(c2cccc(Cl)c2Cl)CC1)c1cc2ccccc2s1`, the max response in experiment [1] is -20.7%; in experiment [3], -29.5%. Further, the call in experiment [2] and in experiment [4] was inactive.

Regarding `O=C(NO)c1ccc(CC(=O)N(CCO)c2ccccc2)cc1`, the values for the max response in experiment [1] and in experiment [3] were 0.727% and -4.33%, respectively. Further, the call in experiment [2] and in experiment [4] was inactive.

Take `N#CC(CCCN1CCN(/N=C/c2cccnc2)CC1)(c1ccccc1)c1ccccc1`: the max response in experiment [1] is -20.5%; in experiment [2], -26.9%; in experiment [3] it was -25.1%.

`CC(C)C[C@@H](C(=O)N[C@@H](Cc1ccc(OCc2ccccc2)cc1)C(=O)NC(C)(C)C)N(C)Cc1ccc(C(C)(C)C)cc1`: the max response in experiment [1] is -7.62%; in experiment [3] it was -5.54%. For the same compound, the compound was called inactive in experiment [2] and in experiment [4].

For the compound `COc1ccc(CCN(C)CCCOc2nsc(-c3ccccc3)n2)cc1OC`, the compound was called inactive in experiment [1], in experiment [2], in experiment [3] and in experiment [4].

On to `CCCc1ccc(OCC(=O)N(Cc2nc(-c3cccnc3)no2)C(C)C)cc1`, for which the Potency in experiment [1] is 23.1 µM (active). Further, the max response is -2.41% in experiment [2] and -9.24% in experiment [3].

As for `O=S(=O)(c1ccccc1)N(CC(F)(F)F)c1ccc(C(O)(C(F)(F)F)C(F)(F)F)cc1`, the result in experiment [1], in experiment [2] and in experiment [4] was inactive. For the same compound, the max response in experiment [3] is 0.0289%.
